# Hit rate of the full screen: of about 13,000 compounds, about 3,200 (25%) showed an effect of 50% or more. This is one part of the list.
# Tested on: P. falciparum stage V gametocytes
# Parameters: BacTiter-Glo ATP luminescence viability of purified stage V gametocytes in 384-well plates, per cent inhibition versus DMSO
# Details: 48 h, 5 µM; inhibitor
row,Compound,% Inhibition [%]
1,O=C(Nc1ccc(C(=O)N(Cc2ccc3c(c2)OCO3)C2CCCC2)cc1)c1cccs1 [TCMDC-125341],18.48
2,c1cncc(NCc2ccc(-c3cc4ccncc4cc3OC3CCNCC3)s2)c1 [TCMDC-134161],28.32
3,CN(C(=O)/C=C/c1ccccc1F)C1CCN(CCCCCNC(=O)/C=C/c2ccc(Cl)c(Cl)c2)CC1 [TCMDC-139992],46.22
4,CC1(C)NC(N)=NC(=N)N1OCCSCCON1C(=N)N=C(N)NC1(C)C [TCMDC-131648],6.143
5,O=C(C=Cc1ccc(Cl)c(Cl)c1)NCCCCCN1CCCC(CCCNC(=O)c2cccs2)C1 (stereo not shown) [TCMDC-139576],12.1
6,N#Cc1ccc(-c2ccc(C(=O)NC3CCN(CCN4CCC(c5cn(CCOC6CCCCO6)c6ccccc56)CC4)CC3)cc2)cc1 (stereo not drawn) [TCMDC-138855],104.1
7,CC(C)(C)c1ccc(CNC(=O)c2cc(CNC3CCNCC3)ccc2O)cc1 [TCMDC-140775],70.98
8,COc1ccc2nccc([C@@H](O)CN3CCC(NC(=O)/C=C/c4c[nH]c5c(C)cccc45)CC3)c2c1 [TCMDC-141000],-6.826
9,CC(C)(C)N1CCC(N(Cc2ccc(-c3ccc(C(F)(F)F)cc3)cc2)C(=O)Cn2c(CCc3cccc(F)c3F)cc(=O)c3ccccc32)CC1 [TCMDC-136007],109.9
10,CCc1c(CCNCCCCCCNCCc2ccc3c(c2C)OCO3)ccc2c1OCO2 [TCMDC-132093],97.88
11,Clc1ccc(Nc2nc(-c3ccccn3)cs2)nc1 [TCMDC-123885],114
12,N#Cc1ccc(N[C@@H](CC2CCCCC2)C(=O)NCc2cc(F)c(F)cc2F)c2ccccc12 [TCMDC-136630],-9.58
13,Cc1cc(-c2nc3ccc(C(=O)NCc4ccccc4)cc3n2C2CCN(C(=O)c3ccc(-c4ccccc4)cc3)CC2)ccn1 [TCMDC-135884],25.38
14,CN1CCN(CC2(Nc3nccc(NCCc4cn(C)c5ccccc45)n3)CCCCC2)CC1 [TCMDC-135122],114.3
15,COc1ccc(-c2ccc(NC(=O)c3ccc(Cl)cc3)cc2)cc1CN(C)CCO [TCMDC-132513],86.93
16,COc1cc(CNC(=S)NN=C(C)c2ccccn2)cc(OC)c1OC [TCMDC-137900],55.54
17,NC(N)=NC(=O)Nc1ccc(Cl)c(C(F)(F)F)c1 [TCMDC-137469],-12.43
18,Nc1nc(N)c2c(n1)CCc1cc(Br)ccc1-2 [TCMDC-125525],4.608
19,COc1cc(F)c2ncc(C#N)c(CCN3CCC(NCc4ccc5c(c4)OCCO5)CC3)c2c1 [TCMDC-135367],11.13
20,COc1cc(SC)ccc1C(=O)N1CC(C)CC(C)C1 (stereo not drawn) [TCMDC-123656],27.35
21,O=S(=O)(Nc1ccc2nccc(N3CCNCC3)c2c1)c1ccc2oc3ccccc3c2c1 [TCMDC-139406],-1.818
22,CC(C)(C)NS(=O)(=O)c1cc(C(=O)N2CCC(CCN3CCC(C(=O)c4ccc(F)cc4)CC3)(c3cccc(F)c3)CC2)c(Cl)cc1F [TCMDC-135885],79.72
23,O=C(Nc1cccc(-c2ccc(CN3CCNCC3)cc2)c1)c1cccc(Cl)c1 [TCMDC-132640],-31.19

row,Compound,% Inhibition [%]
1,COc1ccc(CNC2Cc3ccccc3C2)cc1-c1ccc(S(=O)(=O)NCc2cccnc2)s1 [TCMDC-132260],33.12
2,CC(C)(C)NS(=O)(=O)c1cc(C(=O)N2CCC(CCN3CCC(O)(c4cccc(C(F)(F)F)c4)CC3)(c3cccc(F)c3)CC2)c(Cl)cc1F [TCMDC-135886],93.87
3,Cc1sc(N2CCCCC2)nc1C(=O)Nc1ccc(F)cc1C(F)(F)F [TCMDC-134301],-22.08
4,N#CN1CC[C@@H](OC(=O)N[C@@H]2C[C@H]2c2ccccc2)C1 [TCMDC-133724],29.13
5,CC(C)C(C(=O)n1cc2c(ccc3nc(N)nc(N)c32)n1)C(C)C [TCMDC-137334],-12.47
6,CCN(CC)CCCN(C(=O)Nc1c(Cl)cncc1Cl)c1nc(-c2ccc(F)cc2)cs1 [TCMDC-136666],-35.52
7,CN1CCN(c2ccnc3ccc(NC(=O)Nc4cccc5c(C#N)cccc45)cc23)CC1 [TCMDC-139344],-1.771
8,O=C(NCC1CCN(Cc2cccc(C(F)(F)F)c2)C1)c1cc(-c2cccc(F)c2)cs1 (stereo not drawn) [TCMDC-134484],54.37
9,COc1ccc2[nH]cc(C3CC4CCC(C3)N4CCC3CCN(C(=O)/C=C/c4ccc(Cl)c(Cl)c4)CC3)c2c1 (stereo not shown) [TCMDC-139670],106
10,CCN(CC)CCN(Cc1ccc(-c2ccc(C(F)(F)F)cc2)cc1)C(=O)Cn1c(CCc2ccc(F)c(C#N)c2)nc(=O)c2ccccc21 [TCMDC-140957],85.6
11,C=C(F)c1sc(CNCCCNc2nc3ccccc3[nH]2)c(C)c1Br [TCMDC-141307],13.46
12,Cc1nc(-c2ccc(-c3ccc(C(=O)Nc4ccc(I)c(OCC5CCCN5C)c4)cc3)c(C)c2)no1 (stereo not shown) [TCMDC-139110],-18.97
13,CC(=O)Nc1nc(-c2ccccc2)[nH]c1C(N)=O [TCMDC-131311],-1.405
14,CCCCc1cc(NC2CCN(C)CC2)nc(Nc2ccccc2)n1 [TCMDC-133994],6.593
15,CCCCN(CCCC)CCCN(CCCN(CCCC)CCCC)c1cc(C)nc(Nc2ccc(Br)cc2)n1 [TCMDC-138004],92.54
16,Cc1sc(C)c(C(F)(F)F)c1CNCCCNc1cc(=O)c2ccccc2[nH]1 [TCMDC-140766],-57.97
17,N#Cc1cccc(C(=O)Nc2ccc(-c3cccc(CN4CCCC4)c3)cc2)c1 [TCMDC-132674],97.51
18,O=C(N/N=C/c1nc2ccccc2[nH]1)c1cccc([N+](=O)[O-])c1 [TCMDC-125792],11.6
19,Cc1noc(-c2ccccc2)c1NC(=O)NC1CCN(CCCCCNC(=O)/C=C/c2ccc(Cl)c(Cl)c2)CC1 [TCMDC-135890],-22.75
20,FC(F)(F)c1ccc2[nH]c(-c3cccc(-c4cccc(CNCC5CCCO5)c4)c3)nc2c1.O=C(O)C(F)(F)F (stereo not drawn) [TCMDC-133102],-56.01
21,O=C(NC1CCN(Cc2ccccc2)CC1)c1ccc(-c2nc3cc4ccccc4cc3[nH]2)s1 [TCMDC-140122],18.76
22,CCN(CC)/C(=N/C(=N)NCc1cccc(Cl)c1)NCCCCCCN/C(=N\C(=N)NCc1cccc(Cl)c1)N(CC)CC [TCMDC-131820],122
23,CCOc1cc(C(=O)Nc2cccnc2)ccc1-c1nc2cc(Cl)c(Cl)cc2[nH]1 [TCMDC-140059],1.839
